Assay results taken from article PMC7819943, “Rice protein-binding microarrays: a tool to detect cis-acting elements near promoter regions in rice”.
In all, about 39,000 sequences were measured (“fluorescence intensity (a.u.)”: median about 4,300, highest 2% from about 39,000 on). For the sample, the highest values were picked, then their nearest neighbours and some sequences at random.

target: T1, OsSMF1 (Oryza sativa, UniProt Q6ZLB0 1-436); test: protein-binding microarray (RPBM); PBS, 2% BSA, 51.3 ng/ul salmon testes DNA, 50 uM zinc acetate, 200 nM TF, 25 C, 1 h; high values mean tight binding; conditions: protein: recombinant; tags: N-terminal polyhistidine and DsRed monomer fusion (pET32a); chain copies: 2; label: CyDye5-dUTP incorporated in the synthesized complementary strand; 3' TTTTT single-stranded linker to array surface; dsDNA, one strand shown
T1 sequence: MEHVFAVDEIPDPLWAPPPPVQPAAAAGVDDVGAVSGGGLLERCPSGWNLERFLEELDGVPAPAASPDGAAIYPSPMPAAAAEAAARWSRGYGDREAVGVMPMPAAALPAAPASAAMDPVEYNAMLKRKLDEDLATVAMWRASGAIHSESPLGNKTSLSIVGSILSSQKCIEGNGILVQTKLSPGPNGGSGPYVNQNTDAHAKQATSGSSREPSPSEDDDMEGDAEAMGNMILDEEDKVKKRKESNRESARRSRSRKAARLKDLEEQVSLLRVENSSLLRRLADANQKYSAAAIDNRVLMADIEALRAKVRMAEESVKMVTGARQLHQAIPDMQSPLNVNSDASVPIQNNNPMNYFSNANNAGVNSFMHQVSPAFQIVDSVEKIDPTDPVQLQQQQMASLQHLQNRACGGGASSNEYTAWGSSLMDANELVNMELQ
Outline: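 Transcription factors were made in E. coli BL21-CodonPlus as N-terminal fusions to a polyhistidine tag and DsRed, then purified on Ni–NTA. After primer extension with Cy5-dUTP and blocking with 2% BSA, a custom Agilent array was exposed for 1 h at 25 °C to 200 nM protein in PBS, 2% BSA, salmon testes DNA and 50 µM zinc acetate. Washed arrays were scanned on an Axon 4000B, and the binding signal is per-feature fluorescence intensity in arbitrary units.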

Sequence | binding signal
TGTAAACTTTTATGATCATTTAGGAGCTCTGGACAGTAATCGGAGTCACCTAGTGCAG | 18200 fluorescence intensity (a.u.)
TGGGAGAGGGTAGTAGGTGGGCCGAGGTACACACGTGGGGCGGAGTCACCTAGTGCAG | 5560 fluorescence intensity (a.u.)
AACTTTGTTGTTGATGACGTTTTCAGTTGAAGTCGTTCACCGGAGTCACCTAGTGCAG | 7120 fluorescence intensity (a.u.)
TTGTGATGTCCACGTATTCAGGATTAGACCACAGGCCCGGCGGAGTCACCTAGTGCAG | 8170 fluorescence intensity (a.u.)
ACCGATGCCATCATCCACGTCATCGTCCACGTGTCACCCACGGAGTCACCTAGTGCAG | 45100 fluorescence intensity (a.u.)
ATTTAATGTTGTCCTAGCTAGATCCATCCAAGGCTCCAAACGGAGTCACCTAGTGCAG | 3590 fluorescence intensity (a.u.)
GTGGCCACTTGCATCAGCCGGCCATGAGTGGAGGGGTAAGCGGAGTCACCTAGTGCAG | 49700 fluorescence intensity (a.u.)
TCCTCCTTCCTTCCACCTCACCCCAACCCCAACCCCAACCCGGAGTCACCTAGTGCAG | 4080 fluorescence intensity (a.u.)
CTCCTCTCCCGCGCGCCACGCCCTCCCTCCCCTTCCCCTTCGGAGTCACCTAGTGCAG | 4060 fluorescence intensity (a.u.)
ATTTAGTGCTAAATATGTAGTTTCATGATACATCATGTTACGGAGTCACCTAGTGCAG | 3850 fluorescence intensity (a.u.)
GCCCACAAGCGCTCGGCTCGAAACGCCACGTCACCACGCTCGGAGTCACCTAGTGCAG | 43800 fluorescence intensity (a.u.)
ATGGTGGAGAAGGTGACGATGACACGAGGTGATCTGGATCCGGAGTCACCTAGTGCAG | 3680 fluorescence intensity (a.u.)
CACGTGTACAAGGGCAAAGCGCAACACCGACCCGAGTCCACGGAGTCACCTAGTGCAG | 39300 fluorescence intensity (a.u.)
TCGCCAACTCGCGCCCAATCCCGGCTTGACACGTCACCCCCGGAGTCACCTAGTGCAG | 42000 fluorescence intensity (a.u.)
TTCTTTCATCAATTACTAGGCCTAGATGGGTAATTTTGGTCGGAGTCACCTAGTGCAG | 3200 fluorescence intensity (a.u.)
TAATGAATTAGGGCATTGGATGTACCAACTTATGTTATATCGGAGTCACCTAGTGCAG | 23300 fluorescence intensity (a.u.)
TCACACCCCATCTATGTTGTCGCTCCACATAGGCTAGGCCCGGAGTCACCTAGTGCAG | 3260 fluorescence intensity (a.u.)
ATTCTAATGACACCTAAGTGCCACGTCAACGCCACGTGGACGGAGTCACCTAGTGCAG | 45100 fluorescence intensity (a.u.)
CTTCAGTCCTCGGCCCATTCTCCCTTCCTTTCAGCTGGCTCGGAGTCACCTAGTGCAG | 45600 fluorescence intensity (a.u.)
GAGTTTGATAGCTTAGCAGAAATAGTTTTGCTGACGTGGCCGGAGTCACCTAGTGCAG | 40700 fluorescence intensity (a.u.)
CAGAATATTTTGTCAGTCACTCTTGATCACTCTAGCAACACGGAGTCACCTAGTGCAG | 3980 fluorescence intensity (a.u.)

Sequence | binding signal
CACCCGCCGCTGCTCTGCCTACTCGCCGGCCACCTCCTCACGGAGTCACCTAGTGCAG | 3720 fluorescence intensity (a.u.)
CTGCTCCTAGTCACACTTGACAGTTCAGCTTCAGCTCCTCCGGAGTCACCTAGTGCAG | 6360 fluorescence intensity (a.u.)
TCGTCGACTACGTGTTGGTGTTTCATGCCGCCAAGTCGACCGGAGTCACCTAGTGCAG | 5250 fluorescence intensity (a.u.)
GGGCGGAGCGGGGCGGAGGGAGAGGAGGGAGAGGAGGGAGCGGAGTCACCTAGTGCAG | 4920 fluorescence intensity (a.u.)
CAAACAAGCCACGTAGATGCCACGTCATCCAAAACCGCCTCGGAGTCACCTAGTGCAG | 29600 fluorescence intensity (a.u.)
TGTCCCCGCGCATCCGCGGACGTGGCTGGGCAACTGCTCGCGGAGTCACCTAGTGCAG | 8030 fluorescence intensity (a.u.)
AGGAGGGTGGAGCTGTGCCAAACAGACCCTAAGTGTTTTCCGGAGTCACCTAGTGCAG | 62100 fluorescence intensity (a.u.)
CACCACCCTAAATGGAATAAGAAAATTCTTATTTGTGAATCGGAGTCACCTAGTGCAG | 3440 fluorescence intensity (a.u.)
CGCTCTGCCGTCCGGCTCTCCGCGCGATGCTACGTGGCCGCGGAGTCACCTAGTGCAG | 5480 fluorescence intensity (a.u.)
TAAAATTTAAATTTTGGCTAATAAGTATAAGCATAACTGTCGGAGTCACCTAGTGCAG | 34300 fluorescence intensity (a.u.)
TTAAAACGCATCAAGATTATAAGAGCCAAGAGAAATTGCACGGAGTCACCTAGTGCAG | 3520 fluorescence intensity (a.u.)
CATGTACACACCCACAGTCATCTGCTCATGTTTTCACGGTCGGAGTCACCTAGTGCAG | 3630 fluorescence intensity (a.u.)
TCTGGTCTTTCCGCGTGTCGACGACCACGGTGGCGGTGCACGGAGTCACCTAGTGCAG | 3540 fluorescence intensity (a.u.)
ATTGGGGAGAGGAGCTGGGCGAGGCGGGGCTTGGGCTCGGCGGAGTCACCTAGTGCAG | 3390 fluorescence intensity (a.u.)
CCACGAACAGCTACACGTCTCCTTCTCCTTCTTCGATTTCCGGAGTCACCTAGTGCAG | 37400 fluorescence intensity (a.u.)
ATTCGGTGGGTTGAGGCAGTGATGTGGTGAGAGGAGAAAGCGGAGTCACCTAGTGCAG | 3440 fluorescence intensity (a.u.)
CAAATATATTATCAAAATATATTCAATGCTAAATTTAATGCGGAGTCACCTAGTGCAG | 5300 fluorescence intensity (a.u.)
TCTTTCGTCGCAATGCCACGCCATCATCGATCCCTTTCCTCGGAGTCACCTAGTGCAG | 14800 fluorescence intensity (a.u.)
GGAGGAGGAGGAGGAGGGAGATGGTGGCGAGCTGACTTGGCGGAGTCACCTAGTGCAG | 4090 fluorescence intensity (a.u.)
TCCTCCATCGCCGCCTTCACCGAGTCACCGCCCGTCATCCCGGAGTCACCTAGTGCAG | 3380 fluorescence intensity (a.u.)
CGGTGCGAGGTACTACGTCAAGGCGTACGAGGCCAGGTACCGGAGTCACCTAGTGCAG | 3140 fluorescence intensity (a.u.)
